# This is a sample that favours compounds with a hit; in the whole collection about 11% have one here.
# ALDH1A1 inh: blocks purified human ALDH1A1 activity; Potency, µM (highest dose often 75.3 µM), inactives show at the highest dose activity, negative = inhibition, actives largely listed as inhibitors; Purified ALDH1A1, NADH fluorescence, propionaldehyde substrate; hit rate 7.3% among 220,000; P00352;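 further: potency means the concentration at half of the fitted maximal effect; plate controls were no enzyme wells and a reference inhibitor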
# HTT aggregate: reduces HttQ103-GFP aggregates in PC12 cells; hit rate 1.1% among 220,000; Potency, µM (highest dose often 46.1 µM), inactives show top-dose activity change, negative = inhibition, hits mostly inhibitors; PC12 HttQ103-GFP aggregates, Acumen cytometry, 40 h; active means well fitted curve in the direction sought with a large enough effect; inconclusive means small, poorly fitted or top-dose-only effect, or another doubt; inactive means no such curve, though single readings can be large; an effect the other way counts as inactive or inconclusive; further: potency means the concentration at half of the fitted maximal effect; on the % scale 0 is the no-effect control and ±100 the full control effect; nearly all actives have a fitted effect of over 60% in size
#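 PC12 cells with ecdysone-inducible HTT exon1 Q103-GFP, induced by 100 nM tebufenozide, given compounds in a concentration series. GFP aggregates (1–25 um, 6 SD above background) counted in lysates by laser-scanning cytometry, 488 nm excitation.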
# RGS12 GoLoco inh: RGS12 GoLoco-Gai1 interaction inhibition. P63096. Gai1:RGS12 GoLoco peptide FP, rhodamine, 10 min. Potency, µM (highest dose often 61.6 µM), without a hit: at the highest dose activity, negative = inhibition, most hits filed as inhibitors. hit rate 0.44% among 230,000. AID 880; active means well fitted inhibition curve with a large enough effect, not every such curve was filed as active; inactive means no such curve, though single readings can be large or run the other way; further: potency means the concentration at half of the fitted maximal effect; on the % scale 0 is the no-effect control and ±100 the full control effect; nearly all actives have a fitted effect of over 30% in size
# Target sequence (P63096 whole entry, looked up): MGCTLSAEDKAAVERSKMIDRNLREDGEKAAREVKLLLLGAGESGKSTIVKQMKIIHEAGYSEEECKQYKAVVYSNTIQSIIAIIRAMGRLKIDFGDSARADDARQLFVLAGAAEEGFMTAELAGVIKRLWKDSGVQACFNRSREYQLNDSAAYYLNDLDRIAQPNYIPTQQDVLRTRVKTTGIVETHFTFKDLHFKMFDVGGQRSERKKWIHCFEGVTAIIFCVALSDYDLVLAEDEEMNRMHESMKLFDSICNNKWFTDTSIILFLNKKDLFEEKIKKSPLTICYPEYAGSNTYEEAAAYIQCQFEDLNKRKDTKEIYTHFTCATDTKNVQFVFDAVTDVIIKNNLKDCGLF
# HPGD inh: HPGD (human) dehydrogenase inhibition. Potency, µM, inactives show at the highest dose activity change, negative = inhibition, most hits filed as inhibitors. P15428. purified HPGD, NADH fluorescence kinetic, PGE2 substrate. hit rate 4.3% among 150,000; further: potency means the concentration at half of the fitted maximal effect; on the % scale 0 is the no-effect control and ±100 the full control effect
# Target sequence (P15428 whole entry, looked up): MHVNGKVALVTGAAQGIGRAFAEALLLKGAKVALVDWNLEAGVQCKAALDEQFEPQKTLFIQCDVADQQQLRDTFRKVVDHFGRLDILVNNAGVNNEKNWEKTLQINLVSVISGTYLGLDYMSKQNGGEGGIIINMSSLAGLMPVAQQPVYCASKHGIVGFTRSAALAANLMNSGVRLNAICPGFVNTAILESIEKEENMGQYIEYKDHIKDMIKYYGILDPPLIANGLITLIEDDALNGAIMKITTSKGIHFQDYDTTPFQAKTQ
#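 20 nM HPGD preincubated 15 min at room temperature with compound in 50 mM Tris-HCl pH 8, 0.01% Tween 20. Started with 1 mM NAD+ and 30 uM prostaglandin E2; NADH fluorescence (360/450 nm) read 5 times over 30-s intervals, last minus first.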
# HTT cytoprotect: cytoprotection in Huntington HTT-Q103 PC12 cell model. PC12 HTT-Q103 induced, cytoprotection, ATP luminescence, 40 h. Potency, µM (top dose mostly 56.4 µM), for inactives: cytoprotection (ATP increase), hits mostly activators. hit rate 0.14% among 230,000. AID 1471; active means well fitted curve in the direction sought with a large enough effect; inconclusive means small, poorly fitted or top-dose-only effect, or another doubt; inactive means no such curve, though single readings can be large; an effect the other way counts as inactive or inconclusive; further: potency means the concentration at half of the fitted maximal effect; % of control where 0% means no effect; nearly all actives have a fitted effect of over 45% in size
#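 Rat PC12, Q103 Htt exon1-GFP fusion, ecdysone promoter; tebufenozide inducer 100 nM final; compound titration; qHTS, 1500 cells/well; ATPlite luminescent read.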
# PNC inhibitor: perinucleolar compartment assembly inhibition; PC3M PTB-GFP, PNC prevalence imaging, 16 h; stronger effect = lower value; activity change (PNC), negative = inhibition, % at 10 µM; hit rate 3.1% among 140,000; AID 2417;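 active means readout at or below -70, meaning at least 70% loss of cells showing the perinucleolar compartment, a nuclear body marking cancer cells; inconclusive means readout between -30 and a set limit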;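 further: plate controls were DMSO wells for no effect and camptothecin positive control wells for full effect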
#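 PC3M cells stably expressing PTB-GFP, 750–1000 cells/well, treated 16 h at 37 °C with compound (23 nl of library stock), in duplicate. After paraformaldehyde fixation and Hoechst stain, imaged at 20x; PNC prevalence scored by image analysis.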
# An asterisk follows results filed as active; u = inconclusive; x = no result given; ! = a repeat was not active; [ ] = dose if it differs, or a comment. Unless noted, the call rests on the fitted dose curve; in most records, active means well fitted inhibition curve with a large enough effect (not every such curve was filed as active); inconclusive means small, poorly fitted or top-dose-only effect, or another doubt; inactive means no such curve, though single readings can be large or run the other way.
SMILES,ALDH1A1 inh,HTT aggregate,RGS12 GoLoco inh,HPGD inh,HTT cytoprotect,PNC inhibitor
COc1cc(O)cc(OC)c1OC,0%,x,3%,-6%,x,x
O=C(Nc1ccc2oc(=O)ccc2c1)c1ccc(-c2cccc([N+](=O)[O-])c2)o1,7.9µM*,-40%[9.22 µM],25%,x,-76%[10 µM],x
CS(=O)(=O)N1CCC2(CC1)CN(C(=O)Nc1cccc(F)c1)C2,7%,x,0%,2%,-33%,x
Cc1ccc(NC(=O)COC(=O)CNC(=O)c2ccco2)cc1,11%,-6%,8%,x,-10%[10 µM],x
CCOc1ccc(OCCn2nnc3ccccc3c2=O)cc1,-2%,6%,-6%,x,-5%,x
CC1(C)CC(N2CCCC2)=CC(=[N+]2CCCCCC2)C1,u,2µM*,5%,x,-65%,x
Cc1cc(C(=O)Nc2nc3c(s2)CCCC3)no1,11µM*,10%,3%,-18%,-65%[10 µM],-107*
CCCN(CCC)c1ccc(CC(=O)NC(C)Cc2ccccc2)cc1 (stereo not drawn),2%,-13%,-3%,-5%,21%[10 µM],3
O=C(O)c1ccccc1N[C@H](c1ccccc1)c1ccc2cccnc2c1O,u,x,10%[14.2 µM],u,-6%[10 µM],x
O=c1c(-c2ccc(F)c(F)c2)nc2cncnc2n1Cc1ccc(F)cc1,-13%,x,-3%,-14%,-14%,x
Cc1ccc(CNC(=O)CCC2CCCN(C(=O)c3ccc4c(c3)OCO4)C2)o1 (stereo not drawn),16µM*,u,-23%,x,-46%,x
COc1cccc2c1C(=O)c1c(O)c3c(c(O)c1C2=O)C[C@](O)(C(=O)CO)C[C@H]3O[C@@H]1C[C@H](N)[C@H](O)[C@H](C)O1,-3%[20.9 µM],x,2.2µM*,-10%,-254%[17.1 µM],x
CC(NC(=O)c1ccc(Br)cc1)c1ccccc1 (stereo not drawn),11µM*,-1%,0%,-6%,x,15
COc1ccc(N2CCN(C(c3ccccc3)c3sc4nc(C)nn4c3O)CC2)cc1 (stereo not drawn),x,-6%[9.22 µM],3%,x,-12%[10 µM],x
Cc1cc(NC(=O)c2cc(-c3cccs3)on2)no1,u,7.1µM*,x,x,-36%,-2
O=C(/C(=C/O)N=Nc1ccccc1)c1ccc(Cl)cc1,u,u,-4%,x,7%,x
Cc1ccc(C2C(C#N)=C(N)SC(N)=C2C#N)c(C)c1,u,9%,240%,u,-5%,-15
O=C(Cn1ncc(Cl)c(Cl)c1=O)c1ccc(Cl)cc1,8.9µM*,u,2%,-8%,-14%[10 µM],-10
O=C(COc1ccc(/C=N/NS(=O)(=O)c2ccccc2)cc1)Nc1ccc(F)cc1,-3%,12%,x,x,-33%,12
CCS(=O)(=O)c1nc(S(=O)(=O)c2ccc(Cl)cc2)c(NCCOC)s1,4.5µM*,7%,-12%,x,-19%,x
O=C(Cc1ccc(Cl)cc1)Nc1ccccc1CO,6%,-33%,6%,-5%,-8%[10 µM],-87*
C=CCOC(=O)NC(CC(=Nc1ccc(OC)cc1)C(=O)OC)c1ccccc1 (stereo not drawn),u,x,4%,-18%,0%,x
O=C(NCCO)c1ccc(Cc2nc3ccccc3[nH]2)cc1,8%,x,x,0%,x,x
CCn1c(SCC(=O)N/N=C/C=C\c2ccco2)nc2ccccc21,10µM*,u,26%,u,-1%[10 µM],-15
COC(=O)CCC(=O)OC1(C)C(=O)C=C2C=C(C3CC3)N(CC(C)C)C=C2C1=O (stereo not drawn),7%[13.5 µM],40%[9.22 µM],3.5µM*!,-10%,-12%[10 µM],x
SMILES,ALDH1A1 inh,HTT aggregate,RGS12 GoLoco inh,HPGD inh,HTT cytoprotect,PNC inhibitor
CCC(=O)Nc1ccc(OC)cc1OC,6%,0%,20%,-12%,-5%[0.074 µM],u
Cc1cc(Cl)ccc1NNC(N)=S,x,6%[9.22 µM],0%,x,13%[10 µM],x
O=C(NCc1nnc2c3ccccc3c(-c3ccccc3)nn12)c1ccccc1Cl,6%,3%,13%,-15%,30%[0.074 µM],15
Cc1ccc(Nc2nc(NCc3ccco3)c3ccccc3n2)cc1,u,11µM*,5%,x,-92%,x
CCCCC/C(C=O)=C/c1ccccc1,x,-7%,6%,x,-9%,x
COCCNc1nc(C)nc2c1nc(-c1ccccc1)n2CC1CCN(C)CC1,u,x,-5%,u,u,x
CCOC(=O)CCc1c(C)nc(SCCCn2c(=O)[nH]c3ccccc32)c(C#N)c1C,32µM*,-15%,-22%,16µM*,0%[0.074 µM],32
Cc1cc(C(=O)CSc2nc3ccccc3[nH]2)c(C)n1CC1CCCO1 (stereo not drawn),u,u,4%,16µM*,-76%,-3
CC(=O)N(CCCCN1C(=O)c2ccccc2C1=O)c1ccc(C)cc1,0%,0%,2%,-12%,10%,25
O=C(CCC1CCCC1)Nc1ccccc1-c1ccccc1,20µM*,u,-8%,-8%,-12%[10 µM],18
COCC(C)N=C1NN=C(c2cccs2)C(CC(=O)O)S1 (stereo not drawn),13µM*,15%,0%,x,5%,x
O=C(Cn1cnc2sc(-c3ccccc3)cc2c1=O)NCc1ccco1,u,21%,8%,16µM*,-25%[1.9 µM],-90*
O=C(CSc1nnc(CNC(=O)c2ccccc2F)o1)NCCc1ccccc1,-7%,-1%,7%,-9%,-6%,25
COc1cc(NC(=S)NCCc2ccc(S(N)(=O)=O)cc2)c(OC)cc1Cl,11µM*,26%,0%,x,-2%,x
COC(=O)[C@@]1(Cc2ccc(F)cc2)[C@H]2c3cc(C(=O)N(C)C)n(Cc4ccc(C)o4)c3C[C@H]2CN1C(=O)c1ccccc1,-8%,x,-32%,18µM*,-35%,x
COc1ccccc1C1NC=C([N+](=O)[O-])C=C1[N+](=O)[O-] (stereo not drawn),8.9µM*,u,116%,3.5µM*,x,16
Cc1nnsc1SCCNC(=O)c1c(F)cccc1F,8%,0%,-3%,-10%,6%[10 µM],-82*
CCC(SC1=N/C(=C/c2ccccc2)C(=O)N1c1ccccc1)C(=O)Nc1cc(C)on1 (stereo not drawn),18µM*,5%,7%,u,0%[10 µM],107
C/C(CCN1CCCCc2nc(C)c(C)cc21)=N\OC[C@@H](O)[C@@H]1O[C@@H]2OC(C)(C)O[C@@H]2[C@H]1O,-16%[13.5 µM],x,x,x,u,x
O=C(Nn1c(Cc2ccccc2)nc2ccccc2c1=O)c1c(O)c2cccc3c2n(c1=O)CCC3,u,-30%[9.22 µM],2%,x,-34%[10 µM],x
